HP1b chromo inh = HTS for Inhibitors of HP1-beta Chromodomain Interactions with Methylated Histone Tails; Chromobox protein homolog 1 (Homo sapiens), P83916; AlphaScreen HP1-beta / biotin-H3K9me3 peptide binding; Potency, µM (top dose mostly 114 µM), for the others: at the top dose activity change, negative = inhibition, hits mostly inhibitors; 0.56% of 390,000 active; also: nearly all actives have a fitted effect of over 70% in size
Target sequence (P83916 whole entry, looked up): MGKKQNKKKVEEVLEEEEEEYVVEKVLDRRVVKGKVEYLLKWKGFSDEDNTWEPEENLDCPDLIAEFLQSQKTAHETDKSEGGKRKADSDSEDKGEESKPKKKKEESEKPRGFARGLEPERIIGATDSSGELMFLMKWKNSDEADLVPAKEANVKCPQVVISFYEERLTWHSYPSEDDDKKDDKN
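Compound inhibition of the preformed complex between 50 nM HP1-beta and 50 nM biotinylated H3K9me3 peptide was read by AlphaScreen. Buffer was PBS pH 7.4 with 0.01% Tween-20. Incubations ran 30 min at room temperature, with 10 ug/mL donor/acceptor beads.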
JMJD2A Tudor = qHTS Assay for Inhibitors of JMJD2A-Tudor Domain | Lysine-specific demethylase 4A (Homo sapiens), O75164 | AlphaScreen JMJD2A-Tudor / H3K4me3 peptide binding | Potency, µM (series often up to 114 µM), for the others: top-dose activity change, negative = inhibition, hits mostly inhibitors | 4.4% of 390,000 active | AID 504339, 2011; also: % is scaled to controls: 0 for no effect and ±100 for the full control effect; nearly all actives have a fitted effect of over 50% in size
L3MBTL1 inh = qHTS Assay for the Inhibitors of L3MBTL1; Lethal(3)malignant brain tumor-like protein 1 (Homo sapiens), Q9Y468; AlphaScreen L3MBTL1–H3K9me1 peptide binding; Potency, µM (series often up to 57.1 µM), for the others: at the top dose activity, negative = inhibition, actives largely listed as inhibitors; 0.66% of 230,000 active; also: % is scaled to controls: 0 for no effect and ±100 for the full control effect; nearly all actives have a fitted effect of over 60% in size
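Read-out is AlphaScreen signal from streptavidin donor and nickel chelate acceptor beads (10 ug/mL final each) bridging L3MBTL1 (50 nM) and biotinylated K9-monomethylated H3(1-15) peptide (75 nM), after 30 min compound exposure at room temperature.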
Sfp inh = qHTS Assay for Inhibitors of Bacillus subtilis Sfp phosphopantetheinyl transferase (PPTase). 4'-phosphopantetheinyl transferase ffp (Bacillus subtilis), Q9F4F7. Biochemical Sfp PPTase activity, qHTS. Potency, µM, inactives show largest response in the series, negative = inhibition, actives largely listed as inhibitors. 3.5% of 310,000 active. AID 1490, 2009;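 also: the enzyme is Sfp with the accession as filed and its product quenches rhodamine fluorescence; 0% = enzyme reaction without inhibitor and -100% = no enzyme wells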
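With Hepes-Na pH 7.6 buffer containing 10 mM MgCl2, Sfp (15 nM) modified BHQ-2-YbbR (12.5 uM) using rhodamine-CoA (5 uM). Two reads 30 minutes apart at 525/598 nm yielded each well's rate.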
G9a inh = qHTS Assay for Inhibitors of Histone Lysine Methyltransferase G9a; G9a H3K9 monomethylation, AlphaScreen, 2 h; Potency, µM (highest dose often 102 µM), for the others: at the highest dose activity, negative = inhibition, hits mostly inhibitors; 8.8% of 350,000 active; AID 504332, 2011; also: % is scaled to controls: 0 for no effect and ±100 for the full control effect; nearly all actives have a fitted effect of over 75% in size
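AlphaScreen read-out: biotin-H3K9 peptide (500 nM) methylation by 20 nM enzyme with 20 uM SAM, 2 h at room temperature after 15 min compound preincubation; anti-monomethyl H3K9 antibody plus donor/acceptor beads, 10 min dark.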
BAZ2B block = qHTS Assay for Inhibitors of BAZ2B; Bromodomain adjacent to zinc finger domain protein 2B (Homo sapiens), Q9UIF8; AlphaScreen BAZ2B-H3K14Ac peptide displacement; Potency, µM (titrated, usually from 114 µM), for the others: top-dose activity change, negative = inhibition, hits mostly inhibitors; 4.4% of 360,000 active; AID 504333, 2011; also: % is scaled to controls: 0 for no effect and ±100 for the full control effect; nearly all actives have a fitted effect of over 60% in size
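BAZ2B (50 nM) with biotin-H3(5-23)K14Ac peptide (50 nM) in PBS pH 7.4, 0.01% Tween-20, preformed 30 min, then compound 30 min at room temperature; top concentration 110uM. AlphaScreen streptavidin donor/nickel chelate acceptor beads (10 ug/mL final), 20 min dark, signal read.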
Starred values were filed as active, the others as inactive; ? = inconclusive; . = not tested or not shown; [ ] = remark or other dose. This is a sample that favours compounds with a hit; in the whole collection about 12% have one here. Calls follow the shape of the dose curve; as a rule, active = well fitted curve in the direction sought with a large enough effect; inconclusive = small, poorly fitted or top-dose-only effect, or another doubt; inactive = no such curve, though single readings can be large; an effect the other way counts as inactive or inconclusive. Potency is read from the fitted curve at half-maximal effect.

SMILES	HP1b chromo inh	JMJD2A Tudor	L3MBTL1 inh	Sfp inh	G9a inh	BAZ2B block
NCCC[C@@H](CC(=O)N[C@@H]1CCCC[C@H]1C(=O)N[C@H](CC(=O)N[C@@H](CCC(=O)O)CC(=O)O)Cc1c[nH]c2ccccc12)NC(=O)C[C@H](CO)NC(=O)[C@@H]1CCCC[C@H]1N	.	.	.	6.7%	.	.
CC(=O)Nc1nc2ccccc2n1Cc1ccc(Cl)cc1	37.9%	0.7%[11.4 µM]	-2.2%	7.5%	43.9%[12.7 µM]	-10.0%
O=S(=O)(/C=C/c1ccccc1)N1CCc2ccccc2C1	70.6%	53.6%	.	13.2%	37.4%	18.2%
COc1ccc2nc(NC3=NCCC3)sc2c1	-2.1%	-23.7%	1.1%	3.7%	33.4%[59 µM]	-25.0%
O=C(NC[C@@H]1CCCCN1)c1cc(OCC(F)(F)F)ccc1OCC(F)(F)F	.	.	.	21.5%	20.8%[21.5 µM]	.
NC(=S)NNc1c(F)c(F)c(F)c(F)c1F	?	?	15.2%	39.8µM*	35.5µM*	-20.5%
Cc1ccc(C(=O)CC2(O)C(=O)N(Cc3ccccc3F)c3ccccc32)cc1 (stereo not given)	17.4%	-20.1%	.	.	-23.4%[59 µM]	?
CCOc1ccccc1NC(=O)C1CCN(S(=O)(=O)c2ccc(OC)c(OC)c2)CC1	24.9%	-19.7%	-10.0%	-6.7%	39.8µM*	-2.9%
CC(C)(CCC(=S)N1CCOCC1)C1CCCCC1	-19.9%	1.4%	13.0%	-89.1%	8.91µM*	2.1%
Cc1ccc(O)c(C(=O)c2cnc3c(c2)CN(C)C(=O)N3)c1	-9.7%	-16.1%	.	-9.9%	?	-8.1%
O=C(NCCSC1CCCCC1)c1ccccc1	21.6%	-9.0%	7.5%	15.3%	70.8µM*	-1.4%
Cc1ccc(S(=O)(=O)c2nc(-c3ccc(F)cc3)oc2SCC(N)=O)cc1	34.5%	-9.4%	-4.8%	1.5%	12.6µM*	0.4%
C=CCOc1ccc(/C=C/C(=O)OCC(=O)NCCCc2ccccc2)cc1	24.3%	-20.3%	7.0%	.	-2.4%	6.9%
Cc1sc2nc(CSC(C)C(=O)N3CCOCC3)[nH]c(=O)c2c1C (stereo not given)	23.4%	-18.9%	.	10.4%	.	-2.0%
Cc1ccc(S(=O)(=O)/N=C2\C=C(NS(=O)(=O)c3ccccc3)C(=O)c3ccccc32)c(C)c1	22.4µM*	22.4µM*	.	.	.	.
